From PubChem BioAssay
An excerpt weighted towards active compounds, which were near 3.4% of everything screened.
MEKK2mut PB1 HTS: MEK5 binding signal on mutant MEKK2 PB1, primary screen, biochemical, multiplex bead flow cytometry, Alexa488-MEK5; AID 1530, 2009; percent response, % at 10 µM; Alexa488-MEK5 binding to MEKK2 mutant; 290,000 compounds, 0.35% hits; in the data active means percent response above about 24%, passing the limit was not always enough
MEKK2 WT-MEK5: modulators of MEK5 binding to wildtype MEKK2, primary screen, biochemical, multiplex bead flow cytometry, Alexa488-MEK5. Alexa488-MEK5 binding to MEKK2 WT; actives lie on both sides. binding response (% of control), % at 10 µM. 290,000 compounds, 1.1% hits. AID 1531, 2009; in the data active means binding response below about 67% or above about 130%
ANO1 activ: TMEM16A chloride channel activators or potentiators, primary screen, cell-based, HTS; HEK293 TMEM16A/YFP-H148Q/I152L, iodide quench fluorescence; stronger effect = lower value; B-score at 10 µM; 340,000 compounds, 0.3% hits; Anoctamin-1 (Mus musculus), Q8BHY3; AID 623877, 2012;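 active means fluorescence-ratio B-score plate-corrected deviation score at least 3 library SD below zero, with starting fluorescence score within 5 deviations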;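 further: channel opened by trigger with iodide after compound preincubation; score built on the fluorescence ratio of max minus min over baseline; more negative score means more quench and so TMEM16A activation or potentiation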
MEKK3 PB1 HTS: modulators of MEKK3-MEK5 PB1 binding, primary screen, biochemical, wildtype MEKK3, multiplex bead flow cytometry, Alexa488-MEK5; Mitogen-activated protein kinase kinase kinase 3 (Homo sapiens), Q99759; bead-based flow cytometry, Alexa488-MEK5 binding to MEKK3; actives lie on both sides; 0 = blocked by unlabeled MEK5, 100 = vehicle; binding response (% of control), % at 10 µM; 290,000 compounds, 1.4% hits; AID 1529, 2009;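 active means binding response more than 3 SD above or below the average of its plate-row segment, actives on both sides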;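 further: Alexa488 bead fluorescence after subtracting the streptavidin-only scavenger bead signal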
Target sequence (Q99759 whole entry, looked up): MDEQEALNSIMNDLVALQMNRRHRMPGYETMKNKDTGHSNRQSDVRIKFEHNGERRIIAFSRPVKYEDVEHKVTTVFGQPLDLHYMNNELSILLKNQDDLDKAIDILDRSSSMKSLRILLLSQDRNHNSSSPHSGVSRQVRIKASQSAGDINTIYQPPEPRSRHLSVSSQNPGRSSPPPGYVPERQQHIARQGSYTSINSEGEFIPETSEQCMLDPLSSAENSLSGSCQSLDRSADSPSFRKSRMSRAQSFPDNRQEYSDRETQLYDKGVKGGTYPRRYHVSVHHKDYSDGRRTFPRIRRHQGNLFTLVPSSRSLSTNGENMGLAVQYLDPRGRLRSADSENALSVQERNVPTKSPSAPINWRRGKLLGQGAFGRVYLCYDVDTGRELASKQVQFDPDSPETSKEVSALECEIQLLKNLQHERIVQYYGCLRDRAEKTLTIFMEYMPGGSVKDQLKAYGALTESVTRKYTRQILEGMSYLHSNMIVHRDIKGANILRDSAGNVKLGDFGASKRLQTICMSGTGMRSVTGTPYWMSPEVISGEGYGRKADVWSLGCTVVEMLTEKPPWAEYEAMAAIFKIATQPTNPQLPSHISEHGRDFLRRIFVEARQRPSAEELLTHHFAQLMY
NTR1 agonist: agonists of human NTR1, primary screen, imaging, U2OS cells, beta-arrestin-GFP, high content; 330,000 compounds, 0.17% hits; Neurotensin receptor type 1 (Homo sapiens), P30989; NTR1-U2OS beta-arrestin-GFP spot imaging, agonist mode; AID 493036, 2011; activation, % at 20 µM;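 active means activation at or above 40% of the spot to cytoplasm intensity ratio, with at least 20 cells analyzed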
ANO1 block: TMEM16A chloride channel inhibitors, primary screen, cell-based, HTS. Anoctamin-1 (Mus musculus), Q8BHY3. HEK293 TMEM16A/YFP iodide influx fluorescence, ionomycin. normalized B-score (activity score, 25-100; higher = stronger inhibition) at 10 µM. 310,000 compounds, 1.2% hits. AID 588511, 2011;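 active means ratio plate-corrected score three or more library SD toward inhibition, starting fluorescence score within five deviations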;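 further: score derived from kinetic fluorescence span divided by baseline fluorescence per well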
TMEM16A reconf: TMEM16A chloride channel inhibitors, confirmation, cell-based, re-confirmation; shares compounds with ANO1 block; HEK293 TMEM16A/YFP-H148Q, iodide quench fluorescence; ionomycin added to raise cell calcium; inhibition, % at 10 µM; 2,300 compounds, 39% hits;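 active means mean duplicate percent inhibition, scaled so buffer wells are 0 and the reference blocker 100, over three buffer SD above buffer mean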
HEK293 Ca mobil: calcium mobilization in TMEM16A/YFP HEK293 cells, confirmation, counter-screen for TMEM16A inhibitor project; shares compounds with ANO1 block; 2,300 compounds, 2% hits; calcium response (% of ionomycin), % at 10 µM; Fluo4 calcium mobilization;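 active means duplicate-averaged calcium signal over 20% of the ionomycin maximum, relative to buffer baseline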;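 further: each well's signal is peak minus trough fluorescence divided by its pre-addition baseline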
YFP-HEK293 quench: iodide YFP quench changes in parental YFP-HEK293, counter-screen for TMEM16A inhibitor project, cell-based. 2,300 tested, under 10 active. ionomycin. shares compounds with ANO1 block. YFP ratio F(max-min)/F0 at 10 µM;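 active means yellow fluorescent protein signal ratio exceeding the buffer control mean by over 5 SD of those controls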;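 further: ratio is mean of duplicate wells from kinetic YFP trace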
ClC-1 rat inh: ClC-1 chloride channel inhibition, selectivity assay for TMEM16A inhibitor project, cell-based, voltage-dependent ClC-1; ratio percent, % at 10 µM; AID 652236, 2013; 2,300 tested, under 10 active; shares compounds with ANO1 block; CHO ClC-1-YFP, iodide influx fluorescence quench; iodide control reads 0, buffer control 100;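 active means duplicate-mean ratio percent above the mean of iodide-only control wells, which defines zero, plus 5 of their SD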;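 further: higher percent means stronger block of ClC-1 iodide influx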
Hits are given with their value; n = inactive; x = no result given.

SMILES	MEKK2mut PB1 HTS	MEKK2 WT-MEK5	ANO1 activ	MEKK3 PB1 HTS	NTR1 agonist	ANO1 block	TMEM16A reconf	HEK293 Ca mobil	YFP-HEK293 quench	ClC-1 rat inh
CCOc1ccccc1CNCCOC	n	n	n	n	n	n	x	x	x	x
O=C(Nc1ccc(Cl)cc1)C1=Cc2ccccc2OC1	n	n	n	n	n	n	x	x	x	x
CC(C)(C)c1ccc(S(=O)(=O)/N=C2\C=C(NS(=O)(=O)c3ccccc3)C(=O)c3ccccc32)cc1	n	n	n	n	n	100	88%	n	n	n
O=C(Nc1ccccc1)c1ccc(CN2CCc3ccccc3C2)cc1	n	n	n	n	n	n	x	x	x	x
CCC1Sc2ccccc2N(CC(=O)NCCC2=CCCCC2)C1=O (stereo unspecified)	n	n	n	n	n	n	n	n	n	n
Cc1cc(-c2csc(NC(=O)c3ccc(=O)[nH]c3)n2)c(C)n1Cc1ccco1	n	n	n	n	n	n	x	x	x	x
CCC(C)(C(=O)Nc1c(C)cccc1C)N(C)C(=O)c1ccc2ccccc2n1 (stereo unspecified)	n	n	n	n	n	n	x	x	x	x
O=C(CSC1=NCCS1)Nc1ccnc2ccccc12	n	n	n	n	n	100	18.5%	n	n	n
CCOC(=O)C1CCCN(S(=O)(=O)c2ccc(S(=O)(=O)N(CC)CC)cc2)C1 (stereo unspecified)	n	n	n	n	n	25	n	n	n	n
CC(C)CCOc1ccc(/C=C2\CCn3c2nc2cc(C(=O)O)ccc2c3=O)cc1	n	n	n	n	x	x	x	x	x	x
Cc1csc2c(N3CCN(C(=O)Nc4ccc(Cl)c(Cl)c4)CC3)ncnc12	n	n	n	n	n	25	29%	n	n	n
COc1ccc(NC(=O)C(NC(C)=O)C(=O)Nc2ccc(F)cc2)cc1 (stereo unspecified)	n	n	n	n	n	n	x	x	x	x
COc1ccc(S(=O)(=O)Nc2cccc(NC(C)=O)c2)cc1	n	n	n	n	n	25	n	n	n	n
Cc1ccc(Cl)cc1N1CCN(C(=O)c2cc3c(=O)n(C)c4ccccc4c3n2C)CC1	n	n	n	n	n	100	29%	n	n	n
O=C(CCN1C(=O)COc2ccccc21)N1CCCCC1	n	n	n	n	n	n	n	n	n	n
Cn1c(CNS(=O)(=O)c2ccc(F)cc2)n[nH]c1=S	n	n	n	n	n	100	n	n	n	n
Cn1c(NCC(O)c2ccccc2)nc2c1c(=O)n(Cc1ccc(Cl)c(Cl)c1)c(=O)n2C (stereo unspecified)	n	n	n	n	n	n	x	x	x	x
CCc1ccc(S(=O)(=O)/N=C2\C=C(Nc3ccc(C(=O)O)cc3)C(=O)c3ccccc32)cc1	n	n	n	n	n	100	23%	n	n	n
Cc1cccc(NC(=S)NCCSc2ccc(Cl)cc2)c1	n	n	n	n	n	100	72%	n	n	n
Cc1cc(C)c2cc3c(N)c(C(=O)N4CCOCC4)sc3nc2c1	n	n	n	n	n	n	x	x	x	x
CC(=O)c1ccc(N2CCN(C(=S)Nc3ccccc3)CC2)cc1	n	n	n	n	n	100	n	n	n	n
c1ccc(-c2ccc(-c3nc(-c4ccccn4)no3)cc2)cc1	n	n	n	n	n	25	n	n	n	n
CCc1ccc(CNc2ccc(N3CCN(C(C)=O)CC3)cc2)cc1	n	n	n	n	n	25	n	n	n	n
COc1ccccc1Nc1nc(-c2sc(N)nc2C)cs1	n	n	n	n	n	n	x	x	x	x
CCCCC(CC)C1OCC(C[N+]2(C)CCOCC2)O1 (stereo unspecified)	n	n	n	n	n	n	x	x	x	x
SMILES	MEKK2mut PB1 HTS	MEKK2 WT-MEK5	ANO1 activ	MEKK3 PB1 HTS	NTR1 agonist	ANO1 block	TMEM16A reconf	HEK293 Ca mobil	YFP-HEK293 quench	ClC-1 rat inh
O=C(CSc1cc(Cl)ccc1Cl)NCCN1C(=O)CSC1=O	x	x	n	x	n	x	x	x	x	x
CC(C)C(=O)c1cc2c(cc1NC(=O)c1ccccc1)OCCO2	n	n	n	n	n	100	n	n	n	n
Cc1ccc(SCC2(O)CCN(C(=O)c3ccc(Cl)cc3)CC2)cc1	n	n	n	n	n	25	n	n	n	n
CN(C)S(=O)(=O)c1ccc(N2CCCC2)c(C(=O)Nc2nc3c(ccc4ccccc43)s2)c1	n	n	n	n	n	n	n	n	n	n
Cc1cc(C)c2cc3c(N)c(C(=O)Nc4c(C)[nH]c(=O)[nH]c4=O)sc3nc2c1	n	n	n	n	n	n	n	28%	n	n
O=C(CN1C(=O)NC2(CCCC2)C1=O)OCc1ccc(Cl)c(Cl)c1	x	x	n	x	n	n	x	x	x	x
CN(C)c1cc[n+](CC(=O)c2ccc(Br)cc2)cc1	n	n	n	n	n	n	x	x	x	x
Cc1ccc(Sc2c(CO)c(-c3ccccc3)nn2C)cc1	n	n	n	n	n	100	28%	22%	n	n
COc1ccc(NC(=O)c2csc(Cc3ccccc3)n2)cc1	n	n	n	n	n	25	n	n	n	n
Cc1ccsc1CNC1CCCCC1	n	n	n	n	n	n	x	x	x	x
CC(C)N1CCC(=NNC(=O)c2cccs2)CC1	n	n	n	n	n	n	x	x	x	x
CCOc1cccc(C(=O)Nc2ccccc2C(=O)N2CCN(C)CC2)c1	n	n	n	n	n	n	x	x	x	x
